Experimental data from PubChem BioAssay AID1259349 (Broad Institute, 2017).
Where “and” joins values, the source holds several entries; their conditions need not be identical. Identical values can stand only once. Out of some 17,000 compounds screened, about 1,100 (6.5%) were called active.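 How the source made its calls: active means z-score of -3 or lower, meaning strong loss of probe binding signal; inactive means the rest.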 The full list was thinned out, with actives kept by preference. More than one record can exist for a structure, and the calls need not agree.

biological target: Insulin-degrading enzyme (Homo sapiens) (UniProt P14735); assay: displacers of FL-6b probe from IDE – biochemical, fluorescence anisotropy, probe displacement, primary screen (AID 1259349); settings: purified IDE, FL-6b probe fluorescence polarization; at 20 µM; stronger effect = lower value;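 further: His-tagged human IDE residues 42-1019 made in E. coli with 30 nM FL-6b probe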
Sequence (P14735 42-1019 limits assumed): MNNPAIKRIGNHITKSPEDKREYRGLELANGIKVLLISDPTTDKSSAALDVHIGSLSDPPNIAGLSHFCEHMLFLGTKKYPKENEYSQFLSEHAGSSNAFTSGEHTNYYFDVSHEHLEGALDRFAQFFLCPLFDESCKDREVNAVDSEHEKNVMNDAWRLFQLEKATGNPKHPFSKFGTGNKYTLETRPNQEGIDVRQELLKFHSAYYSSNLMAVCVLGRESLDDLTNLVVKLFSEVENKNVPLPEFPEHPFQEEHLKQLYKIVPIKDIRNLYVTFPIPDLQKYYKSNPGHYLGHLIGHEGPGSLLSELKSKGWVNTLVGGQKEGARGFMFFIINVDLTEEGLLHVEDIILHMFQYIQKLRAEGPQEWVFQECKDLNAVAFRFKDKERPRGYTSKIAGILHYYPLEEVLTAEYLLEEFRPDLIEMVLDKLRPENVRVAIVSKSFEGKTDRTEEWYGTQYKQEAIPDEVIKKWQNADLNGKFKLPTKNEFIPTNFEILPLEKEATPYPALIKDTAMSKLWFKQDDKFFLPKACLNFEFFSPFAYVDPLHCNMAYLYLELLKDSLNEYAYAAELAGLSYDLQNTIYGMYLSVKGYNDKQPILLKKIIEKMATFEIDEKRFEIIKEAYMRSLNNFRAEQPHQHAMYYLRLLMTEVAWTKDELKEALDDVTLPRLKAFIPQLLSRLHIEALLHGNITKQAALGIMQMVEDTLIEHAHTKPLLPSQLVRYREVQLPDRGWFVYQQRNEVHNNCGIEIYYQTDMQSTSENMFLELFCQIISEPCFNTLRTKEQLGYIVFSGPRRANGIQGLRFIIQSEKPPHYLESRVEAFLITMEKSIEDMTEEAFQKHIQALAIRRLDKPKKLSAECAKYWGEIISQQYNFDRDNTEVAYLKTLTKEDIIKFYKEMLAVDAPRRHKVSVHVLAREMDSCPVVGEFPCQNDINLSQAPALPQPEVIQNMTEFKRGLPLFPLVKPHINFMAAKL

Row | Structure (SMILES) | z-score
1 | N#C[C@H]1[C@@H](c2ccccc2C2=CCCCC2)[C@H](CO)N1C(=O)c1ccccn1 | 0.206 (inactive)
2 | COc1ccc(-c2ccc([C@@H]3[C@@H](C#N)N(C(=O)C4CCC4)[C@@H]3CO)cc2)cc1 | 4.33 (inactive)
3 | CO[C@@H]1CN(C)C(=O)c2cc(NS(=O)(=O)c3cccc(Cl)c3)ccc2OC[C@@H](C)NC[C@@H]1C | -0.0121 (inactive)
4 | COc1ccc2c3c([nH]c2c1)[C@H](CO)N(Cc1ccc(F)cc1)CC31CCN(Cc2ccccn2)CC1 | -1.44 (inactive)
5 | COc1ccc2c3c([nH]c2c1)[C@H](CO)N(C(C)=O)CC31CN(S(=O)(=O)c2cccs2)C1 | 0.716 (inactive)
6 | COc1ccccc1NC(=O)N1[C@@H]2CNC[C@H]1C2c1ccc(-c2ccccc2C)cc1 (stereo partly drawn) | -4.4 (active)
7 | COc1cccc(-c2ccc([C@H]3[C@H]4CN(C(=O)NC(C)C)CC(=O)N4[C@H]3CO)cc2)c1 | -10.1 (active)
8 | CC(C)C#Cc1ccc([C@H]2[C@H](CO)N3CCCCN(C(=O)NC(C)C)C[C@@H]23)cc1 | 0.103 (inactive)
9 | COCC(=O)N1[C@H](CO)[C@H](c2ccccc2-c2ccc(C)cc2)[C@@H]1C#N | 0.234 (inactive)
10 | CO[C@@H]1CN(C)C(=O)c2ccc(NS(=O)(=O)c3c(C)noc3C)cc2OC[C@H](C)NC[C@@H]1C | 1.77 (inactive)
11 | Cc1ccc(-c2ccc([C@H]3[C@H](CO)N4CCCCN(Cc5cncnc5)C[C@@H]34)cc2)cc1 | 3.25 (inactive)
12 | CO[C@H]1CN(C)C(=O)c2cc(NC(=O)NC(C)C)ccc2OC[C@H](C)N(C(=O)CN(C)C)C[C@H]1C | -0.369 (inactive)
13 | Cc1cccc(-c2ccccc2[C@@H]2[C@H](C#N)N(c3ncc(-c4ccccc4)s3)[C@H]2CO)c1 | 4.05 (inactive)
14 | CCC(=O)N1CCCCN2[C@H](C1)[C@@H](c1ccc(-c3ccc(F)cc3)cc1)[C@@H]2CO | 1.91 (inactive)
15 | CCS(=O)(=O)Nc1ccc2c(c1)C(=O)N(C)[C@H]1CC[C@H](CC(=O)N[C@@H]3CCN(Cc4ccccc4)C3)O[C@H]1CO2 | -0.74 (inactive)
16 | OC[C@H]1[C@@H](c2ccc(C#Cc3ccccc3F)cc2)[C@H]2CN(CC3CCOCC3)CCCCN21 | 0.86 (inactive)
17 | O=C(CN1CCOCC1)N1CCCCN2[C@H](CO)[C@H](c3ccc(-c4ccccc4)cc3)[C@@H]2C1 | -0.341 (inactive)
18 | CCCNC(=O)N1[C@@H]2Cn3c(ccc(-c4ccc(OC)cc4)c3=O)[C@H]1[C@@H](C(=O)NC1CCC1)[C@@H]2CO | -0.305 (inactive)
19 | C[C@@H]1CC(=O)N[C@H](c2ccccc2)C/C=C\C[C@H](c2ccccc2)NC1=O | 1.16 (inactive)
20 | CC(C)C#Cc1ccc([C@@H]2[C@@H](C#N)N(C(=O)C3CC3)[C@@H]2CO)cc1 | 1.34 (inactive)
21 | COCC(=O)N1CCCCN2[C@H](CO)[C@H](c3ccc(-c4ccc(OC)cc4)cc3)[C@H]2C1 | -1.33 (inactive)
22 | COc1ccc2c3c([nH]c2c1)[C@H](CO)N(C(=O)Nc1ccc(F)cc1)CC31CCN(CC2CCOCC2)CC1 | -0.0173 (inactive)
23 | COc1ccc(-c2ccc(C3[C@@H]4CN(S(=O)(=O)c5cn(C)cn5)C[C@H]3N4)cc2)cc1 (stereo partly drawn) | 2.29 (inactive)

Row | Structure (SMILES) | z-score
24 | Cc1cccc(-c2ccc(C3[C@H]4CNC[C@@H]3N4S(=O)(=O)c3ccccc3F)cc2)c1 (stereo partly drawn) | 5.33 (inactive) and 3.85 (inactive)
25 | COCC#Cc1ccc([C@@H]2[C@H]3CN(C(=O)C4CCOCC4)CC(=O)N3[C@H]2CO)cc1 | 2.55 (inactive)
26 | COc1ccccc1NC(=O)N1CCCCN2[C@@H](CO)[C@@H](c3ccc(C#Cc4ccccc4)cc3)[C@@H]2C1 | -2.86 (inactive)
27 | OC[C@H]1[C@H](c2ccc(-c3cccnc3)cc2)[C@H]2CN(Cc3ccccn3)CCCCN21 | -3.14 (active)
28 | CC(=O)NC[C@H]1[C@H](c2ccccc2)[C@@H](CO)N1C(=O)Cc1cccnc1 | 5.37 (inactive)
29 | CC(=O)N(C)C[C@@H]1[C@@H](c2ccc(-c3ccccc3F)cc2)[C@@H](CO)N1C(C)=O | 2.54 (inactive)
30 | COCC#Cc1ccc([C@@H]2[C@@H](CO)N3C(=O)CN(C(=O)C4CCOCC4)C[C@@H]23)cc1 | 0.89 (inactive)
31 | CCC(=O)N1[C@@H](CO)[C@@H]2c3ccccc3N(C(=O)c3cnccn3)C[C@@H]21 | 1.18 (inactive)
32 | O=C(c1cccc(F)c1)N1CCCCN2[C@H](CO)[C@@H](c3ccc(-c4cncnc4)cc3)[C@H]2C1 | 1.13 (inactive)
33 | O=C(c1ccncc1)N1CC(=O)N2[C@H](CO)[C@@H](c3ccc(-c4cccnc4)cc3)[C@H]2C1 | 2.02 (inactive)
34 | CC(C)C#Cc1ccc([C@H]2[C@@H](C#N)N(C(=O)CN(C)C)[C@H]2CO)cc1 | 0.732 (inactive)
35 | OC[C@H]1[C@H](c2ccc(-c3cccc(F)c3)cc2)[C@@H]2CN(Cc3cncnc3)CCCCN12 | 0.665 (inactive)
36 | O=C(C1CCC1)N1C[C@@H]2N[C@H](C1)C2c1ccc(-c2cncnc2)cc1 (stereo partly drawn) | 0.446 (inactive)
37 | COc1ccc(-c2ccc([C@@H]3[C@@H](CO)N4CCCCN(C(=O)NC(C)C)C[C@H]34)cc2)cc1 | -4.12 (active)
38 | O=C(CN1CCOCC1)N1CC(=O)N2[C@H](C1)[C@H](c1ccc(/C=C/c3ccccc3)cc1)[C@@H]2CO | -5.55 (active)
39 | O=C(Cc1ccccn1)N[C@H]1CC[C@H](CCNS(=O)(=O)c2cccc(F)c2)O[C@@H]1CO | 0.0602 (inactive)
40 | Cc1ccc(-c2ccc([C@H]3[C@H](CO)N4C(=O)CN(S(=O)(=O)c5cccc(F)c5)C[C@@H]34)cc2)cc1 | 1.91 (inactive)
41 | CCCNC(=O)N1CC2(CN(C(=O)c3cnccn3)C2)c2c([nH]c3cc(OC)ccc23)[C@@H]1CO | -1.28 (inactive)
42 | COc1cccc(-c2ccc([C@@H]3[C@H]4CN(C(=O)c5cccnc5)CC(=O)N4[C@H]3CO)cc2)c1 | -6.37 (active)
43 | C[C@@H]1CN([C@H](C)CO)C(=O)c2c(c3ccccc3n2C)-c2ccccc2CO[C@H]1CN(C)C(=O)[C@@H](Cc1ccccc1)N(C)C | -1.45 (inactive)
44 | COc1ccccc1NC(=O)N1CC(=O)N2[C@H](CO)[C@H](c3ccc(C#Cc4ccccc4)cc3)[C@H]2C1 | -2.66 (inactive)
45 | CCCNC(=O)N1CC(=O)N2[C@H](C1)[C@@H](c1ccc(C#Cc3ccccc3)cc1)[C@@H]2CO | -4.24 (active)
46 | COc1ccc2c3c([nH]c2c1)[C@H](CO)N(Cc1ccccc1Cl)CC31CN(C(=O)C2CC2)C1 | -4.06 (active)

Row | Structure (SMILES) | z-score
47 | Cc1ccccc1-c1ccc([C@H]2[C@@H](CO)N3C(=O)CN(C(=O)c4ccncc4)C[C@H]23)cc1 | -10 (active)
48 | Cc1ccc(-c2ccc([C@H]3[C@H]4CN(S(=O)(=O)c5cccc(F)c5)CC(=O)N4[C@H]3CO)cc2)cc1 | 1.96 (inactive)
49 | CCCN1C[C@@H](C)[C@@H](OC)CN(C)C(=O)c2cc(NC(=O)C3CCC3)ccc2OC[C@H]1C | -0.201 (inactive)
50 | COc1ccccc1-c1ccc2c(c1)O[C@@H](CN(C)CC1CCOCC1)[C@H](C)CN([C@@H](C)CO)S2(=O)=O | -0.56 (inactive)
51 | N#C[C@@H]1[C@@H](c2ccc(-c3ccccc3F)cc2)[C@@H](CO)N1C(=O)C1CC1 | -5.9 (active)
52 | CCCC#Cc1ccc([C@H]2[C@@H](CO)N(C(=O)C3CC3)[C@H]2C#N)cc1 | 0.0113 (inactive)
53 | COc1ccc(NC(=O)N2CC(=O)N3[C@H](CO)[C@@H](c4ccc(C#CCC5CCCC5)cc4)[C@H]3C2)cc1 | 2.81 (inactive)
54 | O=S(=O)(c1ccccc1)N1CCCCN2[C@H](C1)[C@H](c1ccc(-c3ccccc3)cc1)[C@@H]2CO | 2.36 (inactive)
55 | CCCNC(=O)N1[C@@H]2CNC[C@H]1C2c1ccc(-c2cccc(C)c2)cc1 (stereo partly drawn) | 0.449 (inactive) and -6.06 (active)
56 | O=C(c1cccc(F)c1)N1CCCCN2[C@H](CO)[C@H](c3ccc(C#CC4(O)CCCC4)cc3)[C@H]2C1 | 0.958 (inactive)
57 | COc1ccccc1C#Cc1ccc([C@@H]2[C@H](CO)N3CCCCN(CCC(F)(F)F)C[C@@H]23)cc1 | -8.07 (active)
58 | C/C=C/c1ccc([C@@H]2[C@@H](CO)N3C(=O)CN(C(=O)Nc4cccc(OC)c4)C[C@@H]23)cc1 | 0.379 (inactive)
59 | CC(C)(O)C#Cc1ccc([C@H]2[C@H]3CN(C(=O)c4ccncc4)CCCCN3[C@H]2CO)cc1 | 0.748 (inactive)
60 | COCC(=O)N1CCCCN2[C@H](C1)[C@@H](c1ccc(-c3ccccc3)cc1)[C@@H]2CO | 1.64 (inactive)
61 | CC(C)NC(=O)N1CCCCN2[C@H](CO)[C@@H](c3ccc(Br)cc3)[C@H]2C1 | 2.67 (inactive)
62 | C[C@@H](O)C#Cc1ccc([C@H]2[C@H](CO)N3CCCCN(C(=O)c4ccc5c(c4)OCO5)C[C@@H]23)cc1 | -0.442 (inactive)
63 | C[C@H](CO)N1C[C@H](C)[C@H](CN(C)C(=O)Nc2cccc(Cl)c2Cl)OCc2ccccc2-c2ccccc2C1=O | -1.18 (inactive)
64 | N#C[C@H]1[C@@H](c2ccccc2-c2ccccc2F)[C@@H](CO)N1C(=O)C1CCC1 | -0.535 (inactive)
65 | O=C(Nc1ccc(F)cc1)N1CCCCN2[C@H](CO)[C@H](c3ccc(C#Cc4ccccc4)cc3)[C@H]2C1 | -0.00774 (inactive)
66 | O=C(C1CCC1)N1CC(=O)N2[C@H](C1)[C@@H](c1ccc(-c3ccccc3F)cc1)[C@@H]2CO | -10.1 (active)
67 | CCN(C[C@H]1[C@H](c2ccc(-c3ccccc3)cc2)[C@H](CO)N1CC1CC1)C(C)=O | 2.55 (inactive)
68 | CO[C@H](CN(C)C(=O)c1cnccn1)[C@@H](C)CN([C@@H](C)CO)S(=O)(=O)c1ccccc1 | 1.89 (inactive)
